Screening results from PubChem.
TGFb SMAD3 inh – blocks TGF-b signaling | HepG2 CAGA-GFP TGF-b/SMAD3 reporter, GFP fluorescence, 18 h; TGF-beta stimulated, 500 pg/mL final | Potency, µM (series often up to 46.1 µM), for inactives: at the top dose activity, negative = inhibition, hits mostly inhibitors | 1.2% of 410,000 active | AID 588855; note: % is set by controls: 0 for no effect and ±100 for the full control effect; nearly all actives have a fitted effect of over 65% in size
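GFP signal (ex488/em500-530) from TGF-beta-stimulated HEPG2 CAGA-GFP cells, 500 pg/mL final, 18 h at 37 degrees C in DMEM plus 1% FBS, normalized to unstimulated and DMSO-stimulated controls.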
HepG2 viability – counter-screen for TGF-b inhibitors: cytotoxicity in HepG2 cells | HepG2 CAGA-GFP viability, ATP luminescence, 18 h | Potency, µM (doses to about 46.1 µM), without a hit: at the highest dose activity change, negative = cytotoxicity, actives largely listed as cytotoxic | 0.76% of 410,000 active | AID 588856
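CellTiter-Glo luminescence gave cytotoxicity after 18 hours at 37 degrees C. The cells were HepG2 CAGA-GFP in 1% FBS DMEM, stimulated with 500 pg/mL TGF-beta after compound addition. %Activity was normalised to no-cell wells (complete cell-killing) and DMSO (no toxicity), and curves were fitted and classified.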
HT1080 IDH1KD tx – kills HT-1080 cells with IDH1 knockdown. Potency, µM (series often up to 46.1 µM), without a hit: at the highest dose activity, negative = toxicity, hits mostly cytotoxic. HT-1080 IDH1 knockdown viability, ATP luminescence, 48 h. 2% of 360,000 active;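 note: 0% = DMSO wells and -100% = cell-free medium wells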
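Assay cells: HT-1080 with IDH1 knockdown, 750 per well, RPMI/5% FBS. Exposure: 48 h at 37 °C following 2 h pre-incubation. Read: CellTiter-Glo luminescence; fitted concentration-response, curve class assigned.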
HT1080-NT tox – kills 2HG-producing HT-1080-NT fibrosarcoma cells; HT-1080-NT fibrosarcoma viability, CellTiter-Glo ATP luminescence, 48 h; Potency, µM (doses to about 46.1 µM), for the others: top-dose activity, negative = less viability, usual class: cytotoxic; 1.6% of 360,000 active; AID 686970;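 note: NT is the 2HG producing partner of a matched IDH1 knockdown line; 0% = DMSO-treated cells and -100% = media-only wells without cells; nearly all actives have a fitted effect of over 55% in size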
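HT-1080-NT; 750 cells/well; 5% FBS RPMI; 48 h compound, 37 degrees C; CellTiter-Glo luminescence; curve fitting and curve-class assignment.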
DT40 TDP1 CPT – DT40-hTDP1 cell growth loss with CPT | Potency, µM (titrated, usually from 46.2 µM), without a hit: top-dose activity change, negative = growth inhibition, actives largely listed as inhibitors | AID 686979 | chicken DT40 Tdp1-/-;hTDP1 cells + 20 nM CPT, ATP luminescence, 48 h | 12% of 420,000 active; note: % is set by controls: 0 for no effect and ±100 for the full control effect; nearly all actives have a fitted effect of over 55% in size
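Cell growth measured by CellTiter-Glo luminescence after a minimum 48 h, 37 C compound exposure with 20 nM CPT in Tdp1-knockout DT40 cells stably expressing hTDP1, seeded 400/well; qHTS titration format.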
TDP1 cell noCPT – qHTS for Inhibitors of human tyrosyl-DNA phosphodiesterase 1 (TDP1): qHTS in cells in absence of CPT; AID 686978, 2013; 15% of 420,000 active; DT40 Tdp1-/- hTDP1 cells, no CPT, ATP luminescence, 48 h; Potency, µM (doses to about 46.2 µM), inactives show at the highest dose activity change, negative = growth inhibition, most hits filed as inhibitors; note: % is set by controls: 0 for no effect and ±100 for the full control effect; nearly all actives have a fitted effect of over 55% in size
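Camptothecin absent (DMSO only). Human TDP1-complemented DT40 knockout cells, 400 cells/well, 37 °C for minimum 48 hr; ATP measured via CellTiter-Glo, 30 min dark incubation, luminescence.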
Active calls of the source: *; ? = inconclusive; · = no result given; ! = not active in a repeat; [ ] = remark or other dose. An excerpt weighted towards active compounds, which were near 17% of everything screened. Calls come from the whole dose curve; as a rule, active = well fitted curve in the direction sought with a large enough effect; inconclusive = small, poorly fitted or top-dose-only effect, or another doubt; inactive = no such curve, though single readings can be large; an effect the other way counts as inactive or inconclusive. Potency is the fitted concentration of half-maximal effect.

SMILES	TGFb SMAD3 inh	HepG2 viability	HT1080 IDH1KD tx	HT1080-NT tox	DT40 TDP1 CPT	TDP1 cell noCPT
CCC(C(=O)NC1CCC(C)CC1)n1nc(C)c2sc3ccccc3c2c1=O (stereo not drawn)	12.0%	2.0%	·	·	14.6µM*	14.6µM*
Cc1ccccc1-c1nc(NC(=O)CSc2ncnc3sc4c(c23)CCCC4)ns1	1.0%	10.2%	·	·	0.0%	-4.2%
COc1ccccc1-c1cc(C(=O)N2CCN(c3ccccc3)CC2)no1	-9.3%	7.7%	-10.4%	7.9%	?	-13.1%
COc1ccc(-c2noc(CSc3nnc(-c4ccccc4)n3C)n2)cc1	-7.7%	-14.6%	-14.0%	6.4%	23.1µM*!	14.6µM*!
Cc1ccc(C)c(NC(=O)n2ncc3cc(Cl)ccc32)c1	34.6%	12.5%	·	·	-10.2%	-29.1%
C[N+]1(CC(=O)c2ccc(I)cc2)CCCc2ccccc21 (stereo not drawn)	-14.0%	-41.4%	·	·	7.94µM*	7.08µM*
CC(C)Oc1ccc(C(=O)N2CCN(c3nc4c(F)cc(F)cc4s3)CC2)cc1	-24.4%	-22.2%	·	·	-26.7%	?
O=C(NC(c1ccccc1)c1cnccn1)C1CCN(Cc2ccc(Cl)c(Cl)c2)CC1 (stereo not drawn)	-15.7%	-38.4%	?	?	9.2µM*	13µM*
Cc1cc(C(=O)NCCN2Cc3ccccc3OC(c3ccccc3F)C2)no1 (stereo not drawn)	·	·	·	·	-4.0%[9.04 µM]	-10.0%
Oc1ccc(Cl)cc1C1C=C(c2ccc3c(c2)OCO3)NC(c2ccc(Br)cc2)N1 (stereo not drawn)	-16.5%	-10.7%	·	·	15.8µM*	?
CCn1c(=O)cc(OCC(=O)N2CCN(c3cccc(C)c3C)CC2)c2ccccc21	-8.0%	-0.3%	·	·	9.2µM*	7.31µM*
C[C@@]12CCC3[C@@](CCC4[C@@]3(C)CCC[C@@]4(C)C(=O)NCc3ccccc3)(CC1=O)C2 (stereo partly drawn)	?	-27.8%	-12.3%	-13.8%	?	18.4µM*
CC1=C(C(=O)Nc2ccc(C)cc2C)C(CC(C)C)n2nc(SCc3ccccc3C)nc2N1 (stereo not drawn)	-20.0%	-17.9%	·	·	10.3µM*	11.6µM*
CC(C)CC1NC(=O)N(CC(=O)Nc2cc(S(=O)(=O)N3CCOCC3)ccc2Cl)C1=O (stereo not drawn)	5.9%	2.6%	1.9%	-2.1%	-7.3%	14.5%
COc1ccc(C2/C=C\CN3CCC[C@H]3C(=O)N2Cc2ccc(F)cc2)cc1 (stereo partly drawn)	-0.8%	3.4%	6.1%	6.0%	?	23.1µM*
O=C(NCCN1CCOCC1)c1cc(-c2ccccc2)nc2ccccc12	-1.4%	-3.6%	-0.2%	-1.5%	-17.2%	?
COc1ccc2c(c1)CC/C(=C/c1cc(OC)c(OC)c(OC)c1)C2=O	-4.6%	0.141µM*	-6.8%	16.4%	?	14.6µM*
COc1ccc(CCC(=O)N(C)CC(=O)Nc2cc(C)ccc2C)cc1	5.6%	3.5%	17.7%	10.2%	-7.3%	-21.5%
Cc1ccccc1CN(C)CC(=O)NC(C)CCc1ccccc1 (stereo not drawn)	-23.0%	-25.2%	-20.4%	1.6%	?	16.4µM*
Cc1nn(C)c(=O)c(N)c1-c1cc(-c2ccc(Cl)c(Cl)c2)n[nH]1	0.6%	-11.2%	-6.9%	-18.2%	13µM*	6.51µM*
COc1ccc(NC(=O)CCCCC#Cc2ccccc2)cc1	3.6%	-0.7%	3.0%	0.0%	?	14.6µM*
CCCNC(=O)CSc1c(CCC)cnc2c1c(=O)n(C)c(=O)n2C	4.3%	-0.9%	·	·	-0.2%	-5.9%
Cc1cccc(Nc2nc(N3CCOCC3)nc(N3CCOCC3)n2)c1	10.6%	-21.1%	-20.6%	-8.4%	9.2µM*	?
COc1ccc(CC(N)c2csc(NC(=O)NCc3ccccc3)n2)cc1 (stereo not drawn)	-5.0%	-18.8%	18.4µM*	?	20.6µM*	?
Cc1cccc(-n2c(-c3ccccc3)c[nH]c2=S)c1C	?	-1.3%	-8.4%	-3.8%	?	11.6µM*
SMILES	TGFb SMAD3 inh	HepG2 viability	HT1080 IDH1KD tx	HT1080-NT tox	DT40 TDP1 CPT	TDP1 cell noCPT
COC(=O)[C@@]1(C(C)C)N=C(c2cc(OC)c(OC)c(OC)c2)[C@]2(O1)C(=O)N(C)c1ccc(Cl)cc12	·	·	-23.9%	-12.8%	?	?
Cc1cccc(NC(=O)Nc2nnc(N(C)Cc3ccccc3)s2)c1	-24.3%	-16.2%	·	·	14.6µM*	?
COc1ccc(-c2cc(C(=O)NCC(c3ccccc3)N(C)C)c3ccccc3n2)cc1OC (stereo not drawn)	1.6%	-28.1%	?	?	?	?
CCOC(=O)c1ccc(NC(=O)C2CCN(C(=O)c3ccc(OC)c(OC)c3)CC2)cc1	-29.7%	-36.8%	-13.9%	-4.5%	?	20.6µM*
C[C@H](O)[C@@H]1CN2CCc3c([nH]c4ccccc34)[C@@H]2C[C@@H]1N(C)Cc1cc(Cl)cc(Cl)c1	-22.6%	-6.3%	-9.1%	-15.6%	?	23.1µM*
CN(CCc1ccccc1)C(=O)c1ccc(NC(=O)Cc2ccc(NC(=O)C3CCCN(C(=O)C4CCCCC4)C3)cc2)cc1 (stereo not drawn)	-6.2%	-12.6%	-8.4%	-2.9%	?	?
CC(C)(C)NCC(O)Cn1cc(C=O)c2ccccc21 (stereo not drawn)	-10.0%	-20.3%	-0.8%	-6.4%	-6.5%	-1.1%
Cc1cnn(C(=S)NCCc2ccccc2)c1	-6.9%	-34.2%	22.7%	?	?	?
CCc1ccc(NC(=O)C2CCN(c3ncnc4c3nc3n4CCCCC3)CC2)cc1	3.4%	3.3%	-0.3%	8.1%	?	?
Cc1cc(C(=O)COC(=O)c2cccc(S(=O)(=O)N(C)C)c2)c(C)n1CC1CCCO1 (stereo not drawn)	2.4%	1.5%	-18.8%	6.2%	16.4µM*	?
Cc1ccccc1Cc1c(C)nc2nc(SCC(=O)N(C)c3ccccc3)nn2c1C	-27.0%	-20.6%	·	·	23.1µM*	?
O=C(CCCc1nc(-c2ccccc2)no1)Nc1cccnc1	16.8%	-13.2%	-11.9%	1.5%	?	?
CN(CCc1ccccc1)C(=O)c1ccc(NC(=O)Cc2ccc(NC(=O)C3CCN(C(=O)C4CC4)CC3)cc2)cc1	-8.4%	-20.6%	-25.9%	-14.5%	23.1µM*	?
COc1cc(C#Cc2ccc3cc(CCO)oc(=O)c3c2)cc(OC)c1	-2.0%	-20.6%	-13.3%	-8.5%	?	18.4µM*
CCOC(=O)c1ccc(-c2ccc(/C=C(\C#N)C(=O)NCC3CCCO3)o2)cc1 (stereo not drawn)	3.3%	-6.7%	-2.1%	-6.6%	20.6µM*	23.1µM*
